Reference: PubChem BioAssay AID1531 (NMMLSC, 2009)
Screen size: about 290,000 compounds; about 3,300 (1.1%) were called active. No stated cut-off is given here; in the data, active means binding response below about 67% or above about 130%; inconclusive means no clear call, values can overlap the other calls; inactive means in between. What follows is part of a selection rich in actives, with near analogues and random picks from the rest.

Each compound was assayed against Mitogen-activated protein kinase kinase kinase 2 (Homo sapiens) (UniProt Q9Y2U5) (assay: modulators of MEK5 binding to wildtype MEKK2, primary screen, biochemical, multiplex bead flow cytometry, Alexa488-MEK5 (AID 1531)). Details: Alexa488-MEK5 binding to MEKK2 WT, at 10 µM, actives lie on both sides.

| Structure (SMILES) | binding response (% of control) |
| --- | --- |
| CN(CC(=O)O)S(=O)(=O)c1ccc2oc3ccccc3c2c1 | 110% (inactive) |
| COc1ccccc1C1=CC(=O)CCC1 | 98% (inactive) |
| CCCCCc1c(C)nc(N2CCN(Cc3ccc4c(c3)OCO4)CC2)[nH]c1=O | 97% (inactive) |
| O=C1/C(=C\c2cccnc2)CN(Cc2ccccc2)C/C1=C\c1cccnc1 | 119% (inactive) |
| CC(=O)NCCC(=O)Nc1nc(-c2ccc3c(c2)OCCO3)cs1 | 109% (inactive) |
| CCOC(=O)C1CCN(c2ccc(C(=O)O)cc2[N+](=O)[O-])CC1 | 101% (inactive) |
| O=C(Nc1ccc(Cl)cc1)OCc1cc(-c2ccccc2)on1 | 112% (inactive) |
| COc1cccc(CN(C)CC(=O)Nc2ccccc2C(=O)Nc2ccccc2)c1 | 88% (inactive) |
| CC(C)OCCCNC(=O)C1CC(=O)N(C2CCCCCCC2)C1 (stereo not drawn) | 100% (inactive) |
| COc1cc(OC)c(C(=O)NCc2ccc3c(c2)OCO3)cc1OC | 102% (inactive) |
| COCOc1cc(O)c(C(=O)/C=C/c2ccc(OCOC)c(OCOC)c2)c(OCOC)c1 | 111% (inactive) |
| FC(F)(F)c1cccc(N/N=C/c2ccccc2)c1 | 143% (active) |
| O=C(CN1C(=O)c2cccnc2Oc2ccc(Cl)cc21)NCCc1ccccc1 | 101% (inactive) |
| O=C(COc1ccc([N+](=O)[O-])cc1)Nc1cccc(C(=O)Nc2ccccc2C(=O)O)c1 | 94% (inactive) |
| O=[N+]([O-])c1ccccc1NCc1ccccc1Cl | 66% (inactive) |
| Cc1ccc(NS(=O)(=O)c2cc3c(cc2C)NC(=O)CO3)cc1 | 98% (inactive) |
| Cc1cccc(NC(=O)c2ccc(S(=O)(=O)N(C)CC3CCCO3)cc2)c1C (stereo not drawn) | 99% (inactive) |
| CN(CC(=O)Nc1cccc(F)c1)CC(=O)Nc1cccc([N+](=O)[O-])c1 | 691% (active) |
| COc1ccccc1C(=O)Nc1ccnn1C1CCN(Cc2cnn(C)c2)CC1 | 88% (inactive) |
| CCN1/C(=C/C(=S)Nc2ccccc2)Sc2ccccc21 | 87% (inactive) |
| CCOC(=O)c1ccc(N2C(=O)CC(N3CCC(C(=O)OCC)CC3)C2=O)cc1 (stereo not drawn) | 105% (inactive) |
| CCOc1ccc(NC(=O)Nc2ccc(N(C)C(C)=O)cc2)cc1 | 97% (inactive) |
| Cc1ccc2c(c1)C1CN(C)CCC1N2S(=O)(=O)c1ccc(Oc2ccc([N+](=O)[O-])cc2)cc1 (stereo not drawn) | 201% (active) |
| O=C(NCc1ccco1)/C(=C\c1cccc([N+](=O)[O-])c1)NC(=O)c1ccco1 | 101% (inactive) |

| Structure (SMILES) | binding response (% of control) |
| --- | --- |
| CC(=O)N(C)c1ccc(NC(=O)C(F)(F)F)cc1 | -2% [inhibitor] (active) |
| COc1ccc(-c2[nH]ncc2CN(C)Cc2cccnc2)c(F)c1 | 102% (inactive) |
| O=C(CN1CCN(c2ccccn2)CC1)NC1CCCCC1 | 104% (inactive) |
| CCc1nnc(SCc2cccc(F)c2)nc1CC | 103% (inactive) |
| O=C(NCCc1ccccc1)C1CC1 | 103% (inactive) |
| O=C(CSc1ccc(-c2ccc(Br)cc2)nn1)NCC1CCCO1 (stereo not drawn) | 107% (inactive) |
| Cc1ccc(CN(CC(=O)NC2CCCCC2)C(=O)c2csnn2)cc1 | 104% (inactive) |
| Cc1cc(C)n(CC(O)COc2ccc(C(C)(C)C)cc2)n1 (stereo not drawn) | 107% (inactive) |
| O=C(NCCCN1CCN(c2ccc(F)cc2)CC1)Nc1ccc([N+](=O)[O-])cc1 | 140% (active) |
| CN(C)Cc1c(O)ccc2c(=O)c(-c3ccccc3Cl)coc12 | 112% (inactive) |
| COc1ccc(C2CC(=O)Nc3cc(C)c(C)cc32)c(OC)c1OC (stereo not drawn) | -2% [inhibitor] (active) |
| Cc1cc(C)c(NC(=O)C[N+](C)(C)CC(O)COc2cccc3ccccc23)c(C)c1 (stereo not drawn) | 149% (active) |
| COc1ccc(C2=NN(C(=O)c3ccccc3C(=O)O)C(c3ccccc3O)C2)cc1 (stereo not drawn) | 100% (inactive) |
| O=C1CC(N2CCN(c3ccc(F)cc3)CC2)C(=O)N1c1ccccc1 (stereo not drawn) | 101% (inactive) |
| COc1ccc(CNC(=O)C(C)NCc2ccccc2Cl)cc1 (stereo not drawn) | 103% (inactive) |
| COC(=O)c1c(C)cc(O)c(C)c1O | 104% (inactive) |
| CCCCN1C(N)=NC[C@@H]1CC1CCCCC1 | 119% (inactive) |
| COC(=O)C(C)n1cnc2c(nnn2-c2ccc(F)cc2)c1=O (stereo not drawn) | 94% (inactive) |
| Cc1c(-c2ccccc2)cn2c1-c1ccc(C)n1CC2 | 55% [inhibitor] (active) |
| CC(C)c1ccccc1OCC(O)CN(CC(O)COc1cccc2ccccc12)C(C)C (stereo not drawn) | 181% (active) |
| COc1ccc(S(=O)(=O)NCCc2c[nH]c3ccccc23)cc1OC | 100% (inactive) |
| CCN1C(=S)N[C@@H](CCc2ccccc2)[C@H](C(=O)OC)[C@H]1C | 98% (inactive) |
| CCN1C(=NCC(C)C)N[C@@H](CCc2ccccc2)[C@H](C(=O)NCC(C)C)[C@H]1C | 103% (inactive) |
| C=Cn1cc[n+](CC(=O)c2ccc(OC)c(OC)c2)c1 | 96% (inactive) |

| Structure (SMILES) | binding response (% of control) |
| --- | --- |
| C=CCOc1cccc(C2C(C(=O)c3ccc(C)o3)=C(O)C(=O)N2CCCn2ccnc2)c1 (stereo not drawn) | 98% (inactive) |
| O=C(NC1CCN(Cc2ccccc2)CC1)c1ccc(Oc2cc(Cl)cc(Cl)c2)o1 | 142% (active) |
| OC(CNCC1CCCO1)Cn1c2ccc(Br)cc2c2cc(Br)ccc21 (stereo not drawn) | 141% (active) |
| O=C(Nc1cccc(-c2nc3ccccc3[nH]2)c1)c1ccc(C(=O)Nc2cccc(-c3nc4ccccc4[nH]3)c2)cc1 | 63% [inhibitor] (active) |
| OC(CNCc1ccc2c(c1)OCO2)COc1ccccc1 (stereo not drawn) | 93% (inactive) |
| Cc1cn(COC/C=C/c2ccccc2)c(=O)[nH]c1=O | -7% [inhibitor] (active) |
| Cc1cc(C)c(OCC(=O)N(Cc2cccs2)C2CCS(=O)(=O)C2)c(C)c1 (stereo not drawn) | 101% (inactive) |
| CC1(C)C2CC[C@]3(C)C(CC=C4[C@@H]5C[C@@](C)(CO)CC[C@]5(C(=O)O)CC[C@]43C)[C@@]2(C)CC[C@@H]1O (stereo partly drawn) | 105% (inactive) |
| Cc1cc(OCC(=O)NCC(O)c2ccccc2)c2c(C)c(C)c(=O)oc2c1 (stereo not drawn) | 100% (inactive) |
| COc1ccc(-c2[nH]ncc2CN(C)Cc2c(C)n[nH]c2C)c(OC)c1 | -2% [inhibitor] (active) |
| CCOC(=O)Cc1csc(NC(=O)CSc2ccc(Br)cc2)n1 | 109% (inactive) |
| COC(=O)c1ccc(C(=O)OC)c(NC(=S)N2CCN(c3ccc(F)cc3)CC2)c1 | 98% (inactive) |
| Cc1cccc(N(C(=O)c2csnn2)C(C(=O)NCc2ccccc2)c2ccncc2)c1 (stereo not drawn) | 102% (inactive) |
| CC(C)[C@H](NC(=O)N1CCn2c1nc1ccccc12)C(=O)NC1CC1 | 101% (inactive) |
| CN1CCN(CCCNC(=O)c2ccc(/C=C3\Oc4ccccc4N(Cc4ccc(Cl)cc4)C3=O)cc2)CC1 | 171% (active) |
| O=C(Nc1ccc(C(=O)N2CCCCC2)cc1)c1cccc([N+](=O)[O-])c1 | 100% (inactive) |
| CCc1nn(CC(=O)N2CCN(CC)CC2)c(=O)c2cccn12 | 95% (inactive) |
| O=C(CCCn1c(=O)[nH]c2cc(Cl)ccc2c1=O)NCCN1CCN(c2ccccc2)CC1 | 97% (inactive) |
| Cc1ccccc1C(OCC(O)CN1CCCCC1CCO)c1ccccc1 (stereo not drawn) | 121% (inactive) |
| O=C(Nc1cnn(Cc2ccc(Cl)cc2)c1)C1CCCC1 | 110% (inactive) |
| CC(=O)[C@@]12O[C@@H]1C[C@H]1[C@@H]3CC[C@H]4C[C@@H](O)CC[C@]4(C)[C@H]3CC[C@@]12C | 107% (inactive) |
| CCN(CC)C(=O)CC(c1ccc2c(c1)OCO2)c1c(OC)cc(OC)c2c(-c3ccccc3)cc(=O)oc12 (stereo not drawn) | 143% (active) |
| O=C(NCC1CC1)c1onc(CSc2ccccc2)c1C(=O)NCC1CC1 | 95% (inactive) |
| C/C=C/C(=O)OCc1csc(CC(=O)Nc2ccccc2C)n1 | 94% (inactive) |

| Structure (SMILES) | binding response (% of control) |
| --- | --- |
| O=C(Nc1ccccc1-c1ccccc1)c1ccccc1[N+](=O)[O-] | 106% (inactive) |
| CN(C)c1nc(Nc2ccc(Cl)c(Cl)c2)nc(N(C)C)n1 | 98% (inactive) |
| CS(=O)(=O)N1CCN(C(=O)CSc2ccccc2)CC1 | 101% (inactive) |
| O=C1N[C@@H](Cc2ccccc2)C(=O)N2[C@@H]3N(S(=O)(=O)c4ccc(F)cc4)c4ccccc4[C@]3(Br)C[C@@H]12 | 98% (inactive) |
| COc1ccc(CC(=O)N/N=C(\C)c2ccccn2)cc1 | 99% (inactive) |
| COC(C/C=C/C(=O)[C@@H](C)OCc1ccccc1)OC | 99% (inactive) |
| COc1ccc(Oc2cn[nH]c2-c2ccc(OC)cc2O)cc1 | 98% (inactive) |
| Cc1cc(-c2csc(N)n2)c(C)n1-c1ccccc1 | -9% (active) |
| CCN(CC)CCN(C(=O)c1ccc(S(=O)(=O)N2CCOCC2)cc1)c1nc2cc3c(cc2s1)OCCO3 | 115% (inactive) |
| CC(=O)N1c2ccc(S(=O)(=O)N3CCCC(C(=O)Nc4cccc(F)c4)C3)cc2CC1C (stereo not drawn) | 106% (inactive) |
| c1ccc(CN2CCC(N=C3NN=C(c4ccc5c(c4)OCCO5)CS3)CC2)cc1 | 154% (active) |
| OCC1(CCOc2ccccc2)CCN(Cc2cn[nH]c2-c2ccccc2)CC1 | 94% (inactive) |
| Cn1c(C(=O)NCCc2ccsc2)cc2c(=O)n(C)c3ccccc3c21 | 97% (inactive) |
| CCC(Cc1ccccc1)NS(=O)(=O)c1ccc2c(c1)NC(=O)CS2 (stereo not drawn) | 102% (inactive) |
| CN=C1SC(C(=O)O)CC(=O)N1C (stereo not drawn) | 3% (active) |
| CCCCNC(=O)CCn1c(=S)[nH]c2cc3c(cc2c1=O)OCO3 | 99% (inactive) |
| Nc1ccn(C2CC(O)C(CO)O2)c(=O)n1 (stereo not drawn) | 105% (inactive) |
| O=C(NCc1ccccn1)c1cc(Br)ccc1Cl | 106% (inactive) |
| CCc1cccc(C)c1NC(=S)N(CCCN1CCN(C)CC1)Cc1cccs1 | 100% (inactive) |
| Cc1ccc(NC(=S)NCCc2ccc(Cl)cc2)c(C)c1 | 111% (inactive) |
| COc1ccc(NC(=O)NCCN2CCN(c3ccc(C)cc3)CC2)c(Cl)c1 | 113% (inactive) |
